{"source": "PubChem BioAssay (Tox21)", "note": "Inconclusive results are not listed. Where a call stands in place of a potency, no number is given. Active and inactive are the calls of the source. Calls follow the shape of the dose curve; as a rule, active = well fitted inhibition curve with a large enough effect in the signal ratio in the repeat runs (not every such curve was filed as active); inconclusive = weak or mixed curves; inactive = flat fitted curve, though single readings scatter; the % refers to the signal ratio. Potency is read from the fitted curve at half-maximal effect."}
{"target": "Progesterone receptor (Homo sapiens) (UniProt P06401)", "sequence (P06401 whole entry, looked up)": "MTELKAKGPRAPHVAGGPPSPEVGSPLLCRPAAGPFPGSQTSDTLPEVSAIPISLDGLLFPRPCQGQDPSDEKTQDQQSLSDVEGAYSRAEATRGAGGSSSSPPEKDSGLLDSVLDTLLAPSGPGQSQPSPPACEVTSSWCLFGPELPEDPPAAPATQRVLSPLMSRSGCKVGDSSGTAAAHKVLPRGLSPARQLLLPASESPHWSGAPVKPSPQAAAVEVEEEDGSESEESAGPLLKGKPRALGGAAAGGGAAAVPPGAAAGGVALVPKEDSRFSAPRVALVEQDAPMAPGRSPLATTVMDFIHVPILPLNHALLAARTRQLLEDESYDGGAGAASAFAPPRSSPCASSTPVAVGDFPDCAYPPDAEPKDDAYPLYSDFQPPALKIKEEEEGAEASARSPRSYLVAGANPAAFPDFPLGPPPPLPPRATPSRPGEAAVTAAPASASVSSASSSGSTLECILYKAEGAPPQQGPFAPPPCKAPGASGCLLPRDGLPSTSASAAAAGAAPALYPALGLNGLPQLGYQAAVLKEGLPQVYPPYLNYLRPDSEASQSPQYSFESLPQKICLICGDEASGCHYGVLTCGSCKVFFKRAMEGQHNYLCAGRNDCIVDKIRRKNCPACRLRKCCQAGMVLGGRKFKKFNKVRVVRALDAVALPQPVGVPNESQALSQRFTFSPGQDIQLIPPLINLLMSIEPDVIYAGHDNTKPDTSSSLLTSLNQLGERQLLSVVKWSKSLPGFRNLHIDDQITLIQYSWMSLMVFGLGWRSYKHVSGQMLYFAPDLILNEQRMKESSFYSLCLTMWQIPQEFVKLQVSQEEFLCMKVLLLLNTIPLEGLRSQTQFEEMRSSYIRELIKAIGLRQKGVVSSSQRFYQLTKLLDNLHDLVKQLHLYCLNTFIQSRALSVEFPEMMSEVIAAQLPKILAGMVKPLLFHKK", "assay": "qHTS assay to identify small molecule antagonists of the progesterone receptor (PR) signaling pathway (AID 1346795)", "settings": "PR-UAS-bla HEK293T, beta-lactamase FRET ratio, 16 h; series mostly up to 92.4 µM", "excerpt": "National Center for Advancing Translational Sciences [NCATS]\nNIH Chemical Genomics Center [NCGC]\nU.S. Environmental Protection Agency [EPA]\nNational Institutes of Environmental Health Sciences [NIEHS]\nNational Toxicology Program [NTP]\nU.S. Food and Drug Administration [FDA]\nProgesterone receptor (PR), a nuclear hormone receptor, plays an important role in development, metabolic homeostasis and reproduction. […] Endocrine disrupting chemicals (EDCs) and their interactions with steroid hormone receptors like PR causes disruption of normal endocrine function. To identify the compounds that inhibit PR signaling, a PR-UAS-bla GripTite cell line i.e. PR-UAS-bla HEK293T (Invitrogen, Carlsbad, CA, USA) containing a beta-lactamase reporter gene under the control of an Upstream Activator Sequence (UAS) was used to screen Tox21 10K compound library.\nTox21 Assay Protocol Summary:\nPR-UAS-bla HEK293T cells were dispensed at 3,000 cells/4 uL of assay medium containing 2% charcoal stripped FBS per well into black wall/clear-bottom 1536-well plates using a Multidrop Combi (ThermoFisher Scientific, Waltham, MA) dispenser. After the assay plates were incubated at a 37C and 5% CO2 for 6 hr, 23 nL of compounds dissolved in DMSO, positive controls or DMSO only was transferred to the assay plate by a Pintool station (Kalypsys, San Diego, CA), followed by addition of 1 uL (1nM as final concentration) of Promegestone (R5020) in assay medium using a BioRAPTR FRD (Flying Reagent Dispenser, Aurora Discovery, San Diego, CA). The plates were incubated at 37C and 5% CO2 for 16 hr. Then 1 uL of LiveBLAzer B/G FRET substrate was added using a FRD. After the plates were incubated at room temperature for 2 hours, fluorescence intensity was measured by an Envision plate reader (PerkinElmer, Shelton, CT)."}
{"smiles": "Cc1ccc(C(N)=O)cc1N", "Potency": "inactive"}
{"smiles": "N[C@H]1C(O)O[C@H](CO)[C@H](O)[C@@H]1O", "note": "(stereo not given in full)", "Potency": "inactive"}
{"smiles": "CCCCCCCCCC=O", "Potency": "inactive"}
{"smiles": "CC(C)NCC(O)COc1ccc(CC(N)=O)cc1", "note": "(stereo not given)", "Potency": "inactive"}
{"smiles": "CC(CN)CCCN", "note": "(stereo not given)", "Potency": "inactive"}
{"smiles": "C1=Cc2ccccc2C1", "Potency": "inactive"}
{"smiles": "CC(=O)/C(C)=C/C1C(C)=CCCC1(C)C", "note": "(stereo not given)", "Potency": "inactive"}
{"smiles": "OCCC1CCCCN1", "note": "(stereo not given)", "Potency": "inactive"}
{"smiles": "O=C(CCN1CCN2CCCC2C1)N1c2ccccc2Sc2ccc(Cl)cc21", "note": "(stereo not given)", "activity change, negative = inhibition": "-10.4% [at 18.9 µM] (inactive)"}
{"smiles": "CCC(=O)OC(C)(C)C1CC=C(C)CC1", "note": "(stereo not given)", "Potency": "inactive"}
{"smiles": "Cc1cc(CC(=O)O)c(C)n1-c1ccc(Cl)cc1", "Potency": "inactive"}
{"smiles": "CCCCCCCCCCCCCCCCCBr", "activity change, negative = inhibition": "0.192% [at 18.9 µM] (inactive)"}
{"smiles": "CCOC(=O)C1=NN(c2ccccc2)C(=O)C1", "Potency": "inactive"}
{"smiles": "Cc1cccc(Oc2ccccc2)c1", "Potency": "inactive"}
{"smiles": "Cc1cc(C)c(S(=O)(=O)O)cc1N=Nc1cc(S(=O)(=O)O)c2ccccc2c1O", "Potency": "inactive"}
{"smiles": "CCOC(=O)CC(=O)c1cc(F)c(Cl)nc1Cl", "Potency": "inactive"}
{"smiles": "S=C(S)NCCNC(=S)S", "Potency": "inactive"}
{"smiles": "CCN(CC)CCOC(=O)C1(c2ccccc2)CCCC1", "Potency": "inactive"}
{"smiles": "CC[C@]12CCCN3CCc4c(n(c5ccccc45)C(=O)C1)[C@@H]32", "Potency": "13.3 µM (active)"}
{"smiles": "CC[C@H](C)[C@@H](C(=O)O)n1sc2ccccc2c1=O", "Potency": "inactive"}
{"smiles": "CCCC(=O)OCC", "Potency": "inactive"}
{"smiles": "CC(=O)O[C@@H]1C(=O)O[C@@H]2[C@H]1OC(=O)[C@@H]2OC(C)=O", "Potency": "inactive"}
{"smiles": "CC(Cc1cccc(C(F)(F)F)c1)NCCOC(=O)c1ccccc1", "note": "(stereo not given)", "Potency": "inactive"}
{"smiles": "CCCCCCCCCCCCCCCBr", "Potency": "inactive"}
{"smiles": "CCCCCC(CO)CCC", "note": "(stereo not given)", "Potency": "inactive"}
{"smiles": "Cc1ccccc1N=Nc1ccc(N=Nc2c(O)ccc3ccccc23)c(C)c1", "Potency": "inactive"}
{"smiles": "C=CC(C)(CCC=C(C)C)OC(=O)c1ccccc1", "note": "(stereo not given)", "Potency": "inactive"}
{"smiles": "CNS(=O)(=O)Cc1ccc2[nH]cc(CCN(C)C)c2c1", "Potency": "inactive"}
{"smiles": "CN1CCC(=C2c3ccccc3C=Cc3ccccc32)CC1", "Potency": "inactive"}
{"smiles": "COc1ccc(OC)c(OC)c1", "Potency": "inactive"}
{"smiles": "NCCCN(CCO)CCO", "Potency": "inactive"}
{"smiles": "NC(N)=N/N=C/c1c(Cl)cccc1Cl", "Potency": "inactive"}
{"smiles": "C=Cc1c(C)c2cc3[nH]c(cc4nc(cc5nc(cc1[nH]2)C(C)=C5CCC(=O)O)C(CCC(=O)O)=C4C)c(C)c3C=C", "Potency": "inactive"}
{"smiles": "SC1CCCC1", "Potency": "inactive"}
{"smiles": "CCOc1ccc2[nH]cc(C(=O)NCc3ccccc3)c(=O)c2n1", "Potency": "inactive"}
{"smiles": "CC1=CCC(C(C)C)C=C1", "note": "(stereo not given)", "Potency": "inactive"}
{"smiles": "C=C(C)C(=O)OCCOc1ccccc1", "Potency": "inactive"}
{"smiles": "c1ccc(CNCc2ccccc2)cc1", "Potency": "inactive"}
{"smiles": "CC[C@H](C)[C@H](N)C(=O)O", "Potency": "inactive"}
{"smiles": "O=C(O)C1CCC(C(=O)O)CC1", "note": "(stereo not given)", "Potency": "inactive"}
